Molecules are shown by their SMILES. The list shows a part of the results. Where a call stands in place of a potency, no number is given. Results filed as inconclusive are left out. Activity calls are given as the source filed them. Calls follow the shape of the dose curve; as a rule, active = well fitted inhibition curve with a large enough effect; inconclusive = small, poorly fitted or top-dose-only effect; inactive = no such curve, though single readings can be large or run the other way. Peptide text beside a SMILES is read from it. * marks the point of attachment. Bz = O=C(c1ccccc1)*
Potency is read from the fitted curve at half-maximal effect.

Sequence of ATP-dependent DNA helicase Q1 (Homo sapiens) (P46063 whole entry, looked up): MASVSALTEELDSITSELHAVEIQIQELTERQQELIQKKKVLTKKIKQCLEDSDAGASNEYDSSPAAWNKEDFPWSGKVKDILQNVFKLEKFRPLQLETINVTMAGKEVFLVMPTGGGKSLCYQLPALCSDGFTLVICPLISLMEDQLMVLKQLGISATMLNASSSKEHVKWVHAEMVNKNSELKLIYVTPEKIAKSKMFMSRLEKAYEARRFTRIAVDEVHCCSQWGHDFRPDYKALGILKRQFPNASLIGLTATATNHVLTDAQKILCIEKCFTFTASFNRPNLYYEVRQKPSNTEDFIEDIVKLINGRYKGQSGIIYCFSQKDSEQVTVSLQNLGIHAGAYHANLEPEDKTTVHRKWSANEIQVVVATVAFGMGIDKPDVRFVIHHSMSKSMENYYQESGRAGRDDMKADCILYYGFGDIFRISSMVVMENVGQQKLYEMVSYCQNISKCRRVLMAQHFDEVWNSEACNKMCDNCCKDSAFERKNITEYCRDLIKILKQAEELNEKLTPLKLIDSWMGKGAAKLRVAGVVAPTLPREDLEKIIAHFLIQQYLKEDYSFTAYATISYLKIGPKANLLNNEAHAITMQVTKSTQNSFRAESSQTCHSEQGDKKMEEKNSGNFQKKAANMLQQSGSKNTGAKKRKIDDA

The target in this test is ATP-dependent DNA helicase Q1 (Homo sapiens) (UniProt P46063). Nature of the test: Confirmation qHTS Assay for Inhibitors of RecQ-Like Dna Helicase 1 (RECQ1). Also: nearly all actives have a fitted effect of over 45% in size. As to conditions: RECQ1 helicase DNA unwinding, fluorescence; series mostly up to 229 µM. The source says:
Survival of cells and the faithful propagation of the genome depend on elaborate mechanisms of detecting and repairing DNA damage. Treatment of advanced cancer relies on radiation therapy or chemotherapy, which kill cancer cells by causing extensive DNA damage. It is often found, that cancer cells develop resistance to therapy through enhanced activity of DNA repair functions; this has led to an increased interest in developing drugs that interfere with DNA repair, which could sensitize cancer cells to conventional therapy.
This validation qHTS assay pertains to human RECQ1, which is important in resolving abnormal DNA structures formed during replication or homologous recombination. Shutting down the expression of RECQ1 leads to chromosomal instability and higher radiation sensitivity in cultured cells.
The validation assay was a fluorescence quenching based kinetic qHTS for RECQ1 Helicase DNA unwinding. The activity was measured as ATP-dependent separation of a 20-bp DNA duplex extended by 30-nt single-stranded tails (forked duplex). The forked DNA substrate was tagged with rhodamine fluorophore (carboxytetramethyl rhodamine, TAMRA) and BHQ-2 (Black Hole Quencher 2) dark quencher. Strand separation results in an increase in the fluorescence of TAMRA (excitation 525 nm, emission 598 nm). This substrate construct operates in a red-shifted region where very few compound library members have been noted to fluoresce (PubChem AIDs 593 and 594). An additional feature of the assay is the inclusion of 2.5 ug/ml poly (dIdC), to reduce interference by compounds such as DNA intercalators, a major source of false inhibitors.
Opher Gileadi, Structural Genomics Consortium, University of Oxford
Screening Center PI: Austin, C.P.
Screening Center: NIH Chemical Genomics Center [NCGC]
Three uL of reaction buffer (25 mM Tris-HCl (pH 8.0), 5 mM NaCl, 2 mM MgCl2, 1mM DTT, 0.01% Tween- 20, and 2.5 ug/ml poly(dI-dC), including enzyme (50 nM RECQ1T1), were dispensed into a 1536-well Greiner black assay plate via solenoid-valve based nanoliter dispensers. Compounds (23 nl each in columns 5-48) and control (23 nl each in column 2 as dose-response) were transferred via a Kalypsys pintool equipped with a 1536-pin array. The plates were incubated for 15 min at room temperature, and then 1 ul of substrates (200 nM DNA and 2 mM ATP, final concentrations) was added to start the reaction. The plate was transferred into a ViewLux high-throughput CCD imager where the reaction progress was measured in a discontinuous kinetic mode (two reads spaced 2 hours apart, with intermediate room temperature incubation of the covered assay plate) by using standard red-fluorescence optics (excitation filter 525 nm, emission filter 598 nm). Enzyme-free and vehicle (DMSO) controls were included for signal normalization.
On the technique in general: qHTS replaces the single test concentration by a dilution series.
In the case of `O=C(CCn1nnc2ccccc2c1=O)N[C@@H](Cc1c[nH]c2ccccc12)C(=O)O`, the Potency result is “inactive”. `CC(C)(O)c1ccccc1CC[C@H](SCC1(CC(=O)O)CC1)c1cccc(/C=C/c2ccc3ccc(Cl)cc3n2)c1`: the Potency was 40.8 µM (active). With `COc1ccc(-c2nc3c(c(SCC(=O)Nc4ccc(C(=O)O)cc4)n2)Cc2ccccc2O3)cc1`, the Potency was 2.89 µM (active). Regarding `O=C(O)CCn1c(SCc2cc(=O)n3ccccc3n2)nc2ccsc2c1=O`, the Potency result is “inactive”. Regarding `O=C(NC(Cc1c[nH]c2ccccc12)C(=O)O)/C(=C/c1ccco1)NC(=O)c1ccccc1` (configuration not stated), the Potency entry was “inactive”. With `Oc1ccc(N=Cc2sc3ccccc3c2Cl)cc1`, the Potency result is “inactive”. With `CC1Cc2ccccc2N1C(=O)CSc1nnc(-c2ccc(S(=O)(=O)N3CCCC3)cc2)n1C` (configuration not stated), the Potency result was “inactive”. On to `Cc1ccc(C)n1C(Cc1ccccc1)C(=O)O` (configuration not stated), for which the Potency was 22.4 µM (active). The value for `O=C(NCc1ccccc1)C1=C[C@@H](C2CCCCC2)C[C@@H](OCc2ccc(CO)cc2)O1` was “inactive”. The value for `O=C(c1cc2c(s1)CCC2)N1CCN(c2ccccc2)CC1` was 39.8 µM (active); that for `CC(=O)Nc1ccc(Nc2c3ccccc3nc3ccccc23)cc1` was 22.4 µM (active). As to `O=C(NC(Cc1ccccc1)C(=O)N1CCCC1C(=O)O)c1ccccc1` (stereo not drawn) (Bz-Phe-Pro-OH; configuration not given here), the Potency entry was “inactive”. As to `COc1cc(C2C(C(=O)c3ccc(C)o3)=C(O)C(=O)N2CCc2ccccc2)ccc1O` (configuration not stated), the Potency entry was “inactive”. On to `O=C(N/N=C/c1sc(N2CCCCC2)nc1-c1cccs1)c1cccnc1`, for which the Potency entry was “inactive”. For the compound `Cc1ccccc1NC(=O)CN1C(=O)N/C(=C\c2cccn2-c2cccc(C(=O)O)c2)C1=O`, the Potency was 31.6 µM (active). Next, `c1ccc(CSc2nnc(-c3ccco3)c(-c3ccco3)n2)cc1`: 39.8 µM (active). The value for `CC1(C)OC2CC(=O)OC[C@@]23C1CC(=O)[C@]1(C)C3CC[C@@]2(C)C(c3ccoc3)OC(=O)C3O[C@@]321` (some centres not stated) was “inactive”.

These data come from PubChem BioAssay AID2708 (National Center for Advancing Translational Sciences (NCATS), 2010).
